Values joined by “and” are separate entries in the source; they are usually repeats but may differ in a detail not shown here. Equal entries are not always repeated. The whole screen tested about 5,500 compounds, of which about 2,000 (36%) were called active. Another 18% or so got no clear call; they are omitted. Cut-off read from the data, not from the text of the source: active = normalized growth mostly below about 0.91 (no sharp cut-off); inconclusive = no clear call, values can overlap the other calls; inactive = mostly above about 0.92. The list shows a part of the results.
Assay: chemical genetic growth profiling, strain panel (AID 1159580);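 note: tested at 20 µM; growth read once vehicle control cultures reached saturation at 30 °C; 1 = growth at the plate median or of vehicle wells; lower values mean less growth of the strain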
Conditions: S. cerevisiae deletion strains, growth OD

Measured: normalized growth

CC(C)/C(O)=C1/C(=O)O[C@@H](c2ccoc2)[C@]2(C)C(O)[C@@H](O)[C@@]34OC5(C)OC67CC(C)(C(O)[C@]6(O)[C@@H](O)[C@]3(O5)C12)[C@H](CC(=O)O)[C@]74C (stereo partly drawn)
inactive: locus YAL021C, strain ccr4, stronger effect = lower value 0.945 | locus YAL026C, strain drs2, stronger effect = lower value 1.01 | locus YAL030W, strain snc1, stronger effect = lower value 0.979 | locus YBL061C, strain skt5, stronger effect = lower value 1.01 | locus YBR009C, strain hhf1, stronger effect = lower value 0.993 | locus YBR021W, strain FUR4, stronger effect = lower value 0.991 | locus YBR023C, strain chs3, stronger effect = lower value 0.992 | locus YBR171W, strain sec66, stronger effect = lower value 1.01 | locus YBR229C, strain ROT2, stronger effect = lower value 1 | locus YBR231C, strain swc5, stronger effect = lower value 1.03 | locus YBR279W, strain paf1, stronger effect = lower value 0.997 | locus YCL011C, strain gbp2, stronger effect = lower value 0.975 | locus YCL016C, strain dcc1, stronger effect = lower value 0.982 | locus YCL029C, strain bik1, stronger effect = lower value 0.997 | locus YCL061C, strain MRC1, stronger effect = lower value 0.998 | locus YCL069W, strain vba3, stronger effect = lower value 0.981 | locus YCR088W, strain abp1, stronger effect = lower value 0.994 | locus YDL005C, strain med2, stronger effect = lower value 0.985 | locus YDL035C, strain GPR1, stronger effect = lower value 0.993 | locus YDL040C, strain nat1, stronger effect = lower value 0.995 | locus YDL074C, strain BRE1, stronger effect = lower value 1 | locus YDL101C, strain DUN1, stronger effect = lower value 1.01 | locus YDL185W, strain tfp1, stronger effect = lower value 1.02 | locus YDL192W, strain arf1, stronger effect = lower value 1.01 | locus YDR001C, strain nth1, stronger effect = lower value 0.974 | locus YDR069C, strain doa4, stronger effect = lower value 1.02 | locus YDR101C, strain arx1, stronger effect = lower value 0.986 | locus YDR137W, strain rgp1, stronger effect = lower value 0.992 | locus YDR150W, strain NUM1, stronger effect = lower value 0.965 | locus YDR159W, strain sac3, stronger effect = lower value 1.06 | locus YDR162C, strain NBP2, stronger effect = lower value 1.01 | locus YDR195W, strain ref2 0.974 | locus YDR297W, strain sur2, stronger effect = lower value 1.01 | locus YDR318W, strain mcm21, stronger effect = lower value 1.01 | locus YDR334W, strain swr1, stronger effect = lower value 0.988 | locus YDR335W, strain msn5, stronger effect = lower value 0.987 | locus YDR388W, stronger effect = lower value 1 | locus YDR392W, strain spt3, stronger effect = lower value 0.933 | locus YDR502C, strain sam2, stronger effect = lower value 1.01 | locus YEL003W, strain gim4, stronger effect = lower value 1.01 | locus YEL037C, strain rad23, stronger effect = lower value 0.99 | locus YEL061C, strain CIN8 (second series), stronger effect = lower value 0.985 | locus YER015W, strain faa2, stronger effect = lower value 1.01 | locus YER016W, strain bim1, stronger effect = lower value 0.998 | locus YER110C, stronger effect = lower value 1.01 | locus YER111C, strain swi4, stronger effect = lower value 0.981 | locus YER155C, strain BEM2 (second series), stronger effect = lower value 1.04 | locus YER155C, strain BEM2, stronger effect = lower value 1 | locus YER167W, strain BCK2, stronger effect = lower value 0.996 | locus YFR010W, strain ubp6, stronger effect = lower value 1.01 | locus YGL078C, strain dbp3, stronger effect = lower value 1.02 | locus YGL086W, strain mad1, stronger effect = lower value 1 | locus YGL167C, strain pmr1, stronger effect = lower value 0.993 | locus YGL173C, strain kem1, stronger effect = lower value 1.02 | locus YGL227W, strain vid30, stronger effect = lower value 0.993 | locus YGL240W, strain doc1, stronger effect = lower value 1.02 | locus YGL248W, strain PDE1, stronger effect = lower value 0.997 | locus YGL253W, strain hxk2, stronger effect = lower value 1.01 | locus YGR135W, strain pre9, stronger effect = lower value 1.02 | locus YGR229C, strain SMI1, stronger effect = lower value 0.991 | locus YGR252W, strain gcn5, stronger effect = lower value 0.988 | locus YHR013C, strain ard1, stronger effect = lower value 0.976 | locus YHR027C, strain rpn1, stronger effect = lower value 0.994 | locus YHR030C, strain SLT2, stronger effect = lower value 0.951 | locus YHR079C, strain IRE1 (second series), stronger effect = lower value 1.01 | locus YHR079C, strain IRE1, stronger effect = lower value 0.984 | locus YHR094C, strain hxt1, stronger effect = lower value 1.01 | locus YHR129C, strain ARP1, stronger effect = lower value 0.999 | locus YHR142W, strain chs7, stronger effect = lower value 0.945 | locus YHR200W, strain rpn10, stronger effect = lower value 1.01 | locus YIL066C, strain RNR3, stronger effect = lower value 0.991 | locus YIL073C, strain SPO22, stronger effect = lower value 1.06 | locus YIL125W, strain kgd1, stronger effect = lower value 1 | locus YIR030C, strain dcg1, stronger effect = lower value 1.01 | locus YJL092W, strain hpr5, stronger effect = lower value 0.989 | locus YJL095W, strain BCK1 (second series), stronger effect = lower value 1 | locus YJL095W, strain BCK1, stronger effect = lower value 1.03 and 0.971 | locus YJL115W, strain asf1, stronger effect = lower value 0.977 | locus YJL129C, strain trk1, stronger effect = lower value 0.997 | locus YJL134W, strain LCB3, stronger effect = lower value 0.993 | locus YJL154C, strain vps35, stronger effect = lower value 0.98 | locus YJL164C, strain tpk1, stronger effect = lower value 0.958 | locus YJL166W, strain qcr8, stronger effect = lower value 1 | locus YJL168C, strain set2, stronger effect = lower value 1.01 | locus YJL187C, strain SWE1 (second series), stronger effect = lower value 1.01 | locus YJR066W, strain TOR1, stronger effect = lower value 0.926 | locus YJR075W, strain HOC1, stronger effect = lower value 1 | locus YKL009W, strain mrt4, stronger effect = lower value 1.02 | locus YKL068W, stronger effect = lower value 0.999 | locus YKL085W, strain MDH1 (second series), stronger effect = lower value 1.01 | locus YKL085W, strain MDH1, stronger effect = lower value 1.01 | locus YKL160W, strain elf1, stronger effect = lower value 0.962 | locus YKL190W, strain CNB1, stronger effect = lower value 0.986 | locus YKR001C, strain vps1, stronger effect = lower value 1.01 | locus YKR026C, strain gcn3, stronger effect = lower value 0.994 | locus YKR091W, strain srl3, stronger effect = lower value 0.991 | locus YLL001W, strain dnm1, stronger effect = lower value 0.973 | locus YLL026W, stronger effect = lower value 0.992 | locus YLL041C, strain sdh2, stronger effect = lower value 0.985 | locus YLR027C, strain aat2, stronger effect = lower value 0.999 | locus YLR039C, strain RIC1, stronger effect = lower value 1.06 | locus YLR058C, strain SHM2, stronger effect = lower value 1.01 | locus YLR102C, strain apc9, stronger effect = lower value 0.998 | locus YLR113W, strain HOG1, stronger effect = lower value 0.997 | locus YLR221C, strain rsa3, stronger effect = lower value 1.05 | locus YLR258W, strain gsy2, stronger effect = lower value 0.998 | locus YLR262C, strain YPT6 (second series), stronger effect = lower value 0.979 | locus YLR262C, strain YPT6, stronger effect = lower value 1.1 | locus YLR268W, strain sec22, stronger effect = lower value 0.999 | locus YLR320W, strain mms22, stronger effect = lower value 1.04 | locus YLR330W, strain CHS5, stronger effect = lower value 1 | locus YLR342W, strain FKS1 (second series), stronger effect = lower value 0.985 | locus YLR342W, strain FKS1, stronger effect = lower value 0.995 | locus YLR357W, strain rsc2, stronger effect = lower value 1.01 | locus YLR370C, strain arc18, stronger effect = lower value 0.977 | locus YLR371W, strain rom2, stronger effect = lower value 1.01 | locus YLR384C, strain iki3, stronger effect = lower value 0.997 | locus YLR418C, strain cdc73, stronger effect = lower value 1.03 | locus YML016C, strain PPZ1, stronger effect = lower value 1.01 | locus YML032C, strain rad52, stronger effect = lower value 1.01 | locus YML120C, strain ndi1, stronger effect = lower value 0.973 | locus YML124C, strain tub3, stronger effect = lower value 1.02 | locus YMR058W, strain fet3, stronger effect = lower value 1 | locus YMR078C, strain ctf18, stronger effect = lower value 1.02 | locus YMR125W, strain sto1, stronger effect = lower value 0.951 | locus YMR129W, stronger effect = lower value 0.989 | locus YMR205C, strain PFK2, stronger effect = lower value 0.978 | locus YMR223W, strain ubp8, stronger effect = lower value 1.01 | locus YMR231W, strain pep5, stronger effect = lower value 1 | locus YMR263W, strain SAP30, stronger effect = lower value 1.01 | locus YMR307W, strain GAS1, stronger effect = lower value 0.982 | locus YNL067W, strain RPL9B, stronger effect = lower value 1.03 | locus YNL071W, strain lat1, stronger effect = lower value 0.987 | locus YNL128W, strain TEP1, stronger effect = lower value 1 | locus YNL183C, strain NPR1, stronger effect = lower value 0.939 | locus YNL209W, strain ssb2, stronger effect = lower value 0.988 | locus YNL233W, strain BNI4, stronger effect = lower value 0.981 | locus YNL248C, strain rpa49, stronger effect = lower value 1.03 | locus YNL250W, strain rad50, stronger effect = lower value 1.01 | locus YNL271C, strain bni1, stronger effect = lower value 1.01 | locus YNL298W, strain CLA4, stronger effect = lower value 1.01 | locus YNL307C, strain MCK1, stronger effect = lower value 1 | locus YNL322C, strain KRE1 (second series), stronger effect = lower value 1.02 | locus YNR049C, strain mso1, stronger effect = lower value 0.974 | locus YNR052C, strain pop2, stronger effect = lower value 1.02 | locus YOL012C, strain htz1 0.728 | locus YOL147C, strain pex11, stronger effect = lower value 1.01 | locus YOR001W, strain rrp6, stronger effect = lower value 1.04 | locus YOR061W, strain CKA2, stronger effect = lower value 1 | locus YOR069W, strain VPS5, stronger effect = lower value 0.998 | locus YOR070C, strain gyp1, stronger effect = lower value 0.996 | locus YOR080W, strain dia2, stronger effect = lower value 1 | locus YOR083W, strain WHI5, stronger effect = lower value 0.954 | locus YOR106W, strain vam3, stronger effect = lower value 0.938 | locus YOR136W, strain idh2, stronger effect = lower value 1.02 | locus YOR144C, strain elg1, stronger effect = lower value 1.01 | locus YOR184W, strain ser1, stronger effect = lower value 1 | locus YOR231W, strain MKK1, stronger effect = lower value 0.991 | locus YOR265W, strain rbl2, stronger effect = lower value 0.989 | locus YOR270C, strain vph1, stronger effect = lower value 0.966 | locus YOR290C, strain snf2, stronger effect = lower value 0.907 | locus YOR316C, strain cot1, stronger effect = lower value 1.01 | locus YPL051W, strain arl3, stronger effect = lower value 1.01 | locus YPL055C, strain LGE1, stronger effect = lower value 0.993 | locus YPL078C, strain atp4, stronger effect = lower value 0.953 | locus YPL106C, strain sse1, stronger effect = lower value 0.976 | locus YPL240C, strain hsp82, stronger effect = lower value 1 | locus YPL256C, strain CLN2, stronger effect = lower value 0.946 | locus YPR119W, strain clb2, stronger effect = lower value 1.01 | locus YPR141C, strain kar3, stronger effect = lower value 1.02 | locus YPR163C, strain tif3, stronger effect = lower value 1.01 | locus YPR167C, strain met16, stronger effect = lower value 1.01 | strain wtn01, stronger effect = lower value 1

From PubChem BioAssay AID1159580 (chemical genetic matrix, 2015)
